KDM5B inhibitor = inhibitors of human KDM5B histone demethylase. AID 1347165. Q9UGL1. KDM5B demethylase, FDH-coupled NADH fluorescence (FDH is formaldehyde dehydrogenase). Potency, µM (doses to about 57.7 µM), most hits filed as inhibitors. 2.6% of 220,000 active; also: nearly all actives have a fitted effect of over 70% in size
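qHTS format, multiple compound concentrations. Buffer 50 mM HEPES pH 7.5/0.01% Tween-20; 200 nM KDM5BΔAP final; 10 min compound preincubation; substrate-mix levels 12.5 µM peptide, 25 µM α-KG, 0.25 mM NAD⁺; 30 min RT; ΔRFU.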
IP6K1 inhibitor = inhibitors of human IP6K1; Q92551; IP6K1 kinase, ADP-Glo luminescence, 2 h; stronger effect = lower value; activity change, % (series mostly up to about 58 µM); 0.81% of 140,000 active; AID 1645851; in the data active = activity change below about -25%
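ADP-Glo luminescence measures ADP made by human IP6K1 during a 2 h RT reaction with ATP/IP6 (mix at 1.3 mM/130 uM); top library doses 57.5 and 19.1 uM final.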
IP6K1 conf = confirmation of human IP6K1 inhibitors. recombinant IP6K1 kinase, ADP-Glo luminescence, 2 h. Potency, µM (series often up to 49 µM), most hits filed as inhibitors. 13% of 1,200 active. shares compounds with IP6K1 inhibitor. AID 1645852; also: nearly all actives have a fitted effect of over 65% in size
Of the large screens only hits and unclear results are named; the others gave an inactive call (follow-up assays come after a bar, where shown); ! = not confirmed by another sample. An excerpt weighted towards active compounds, which were near 2.7% of everything screened. Unless noted, calls follow the shape of the dose curve; as a rule, active = well fitted inhibition curve with a large enough effect; inconclusive = small, poorly fitted or top-dose-only effect; inactive = no such curve, though single readings can be large or run the other way.

COc1cc(-c2nc(-c3ccc(Br)cc3)no2)cc(OC)c1OC	none (no result: IP6K1 inhibitor)
COc1ccc(CNC(=O)c2cc3c(-c4ccccc4F)nn(C)c3s2)cc1	KDM5B inhibitor inconclusive, IP6K1 inhibitor -36.3 | IP6K1 conf inconclusive
CCOC(=O)c1csc(Nc2ccc(Cl)cc2)n1	IP6K1 inhibitor -26.6 (no result: KDM5B inhibitor) | IP6K1 conf inconclusive
Cn1cnc2c(F)c(Nc3ccc(Br)cc3F)c(C(=O)NOCCO)cc21	none (no result: KDM5B inhibitor) | IP6K1 conf inactive
Cn1cc(CNc2ccc(-c3nc(-c4cccc(C(F)(F)F)c4)no3)cn2)cn1	KDM5B inhibitor inconclusive, IP6K1 inhibitor -32.6 | IP6K1 conf inconclusive
O=Cc1ccc(O)c(O)c1O	IP6K1 inhibitor -33.0 (no result: KDM5B inhibitor) | IP6K1 conf inconclusive
Cc1ccc(NC(=O)c2cc(S(=O)(=O)N3CCCc4ccccc43)ccc2F)cc1F	IP6K1 inhibitor -29.3 | IP6K1 conf inactive
CCOC(=O)c1cnc2c(C)cc(C)cc2c1Nc1cccc(C(=O)O)c1	IP6K1 inhibitor -26 | IP6K1 conf inconclusive
CCN(CC)S(=O)(=O)c1ccc(C(=O)N(c2ccccc2)c2nc(C)cs2)cc1	none (no result: IP6K1 inhibitor)
O=C(O)CC1(O)C(=O)Nc2ccccc21 (stereo unspecified)	IP6K1 inhibitor -31.1 (no result: KDM5B inhibitor) | IP6K1 conf inconclusive
COCCN(C)C[C@@H]1CN(C(=O)c2ccc(-c3ccccc3)n2C)C[C@@H]1CO	IP6K1 inhibitor -34 | IP6K1 conf inactive
OCCC1CCN(c2ccc(-c3nc(CCCc4ccccc4)no3)cn2)CC1	none
O=C(Nc1ccc(Cl)cc1Cl)c1cnc2ccccc2n1	none (no result: IP6K1 inhibitor)
COc1c(CNC2CCCN(Cc3ccccc3)C2)c(C)nn1C (stereo unspecified)	none (no result: IP6K1 inhibitor)
Cc1ccc2c(n1)N(C)[C@H](CO)CCN(C(=O)Nc1ccccc1)C2	none
Cc1cccc(C(=O)N[C@@H](C)C(=O)N2CCN(c3ncccn3)CC2)c1	none (no result: IP6K1 inhibitor)
CC(C)C(C(=O)Nc1ccc(F)c(F)c1F)c1ccc(Cl)cc1 (stereo unspecified)	none (no result: IP6K1 inhibitor)
COc1ccc(C2(C(=O)NC3CCc4n[nH]c(=O)n4CC3)CC2)cc1 (stereo unspecified)	none
O=C(NCCc1ccccc1F)c1nc2sccn2c1-c1ccc(C(F)(F)F)cc1	none (no result: KDM5B inhibitor)
CN(C)c1cc(=O)c2ccnc(-c3cccc(CO)c3)c2o1	IP6K1 inhibitor -25 | IP6K1 conf inactive
Cc1ccc(CN(C(=O)c2ccc(F)cc2)c2ccccn2)o1	none
COc1cccc(NC(=O)Cc2c[nH]c3ncc(-c4cccnc4OC)cc23)c1	KDM5B inhibitor inconclusive
COC(=O)c1c(SC)nc2ccccc2c1OCc1ccccc1Cl	IP6K1 inhibitor -26.1 | IP6K1 conf inactive
CCN(CC)c1ccc(C(=C2C=CC(=[N+](CC)CC)C=C2)c2cc(S(=O)(=O)O)ccc2S(=O)(=O)[O-])cc1	IP6K1 inhibitor -51 (no result: KDM5B inhibitor) | IP6K1 conf inconclusive
O=S(=O)(NCc1ccc(F)cc1)c1ccc(N2CCCCS2(=O)=O)cc1	IP6K1 inhibitor -31.6 | IP6K1 conf inactive
Cc1ccc(CCNC(=O)c2nn(C)c3c2CSc2ccccc2-3)cc1	KDM5B inhibitor inconclusive, IP6K1 inhibitor -29 | IP6K1 conf inactive
CS(=O)(=O)N1C[C@H]2CCN(C(=O)c3ccc4[nH]ccc4c3)C[C@H]21	none
O=C([C@H]1CCCN1C(=O)Cc1ccccn1)N1CCC(N2CCOC2=O)CC1	none (no result: KDM5B inhibitor)
COc1ccc(CN2CCn3c(nn(-c4cccc(Cl)c4)c3=O)C2)cc1	KDM5B inhibitor inconclusive
Cc1ccc(Cl)cc1NC(=O)c1oc2c(c1C)-c1[nH]ncc1CC2	KDM5B inhibitor inconclusive, IP6K1 inhibitor -39.7 | IP6K1 conf inconclusive
O=C(O)c1ccc(-c2ncc3cnc(-c4cccc(F)c4)cn23)cc1	KDM5B inhibitor 35.5µM, IP6K1 inhibitor -29.7 | IP6K1 conf inconclusive
CC(C)CCNc1nc(-c2ccc3[nH]c(=O)[nH]c3c2)cs1	none (no result: IP6K1 inhibitor)
CN(C)C(=O)N1CCCN(c2ccc3nnc(-c4ccccc4)n3n2)CC1	none (no result: KDM5B inhibitor)
CCN1/C(=C/C=C/c2sc3ccccc3[n+]2CC)Sc2ccccc21	IP6K1 inhibitor -36 (no result: KDM5B inhibitor) | IP6K1 conf inconclusive
Cc1noc(-c2ccn3c(CNC(=O)c4ccncc4)nnc3c2)n1	none
CCCN1C(C(=O)c2ccccc2)=C(OC(=O)COc2ccccc2)c2ccccc2S1(=O)=O	KDM5B inhibitor inconclusive, IP6K1 inhibitor -28 | IP6K1 conf inconclusive
Cc1cc(-c2ccc(C)c(S(=O)(=O)N3CCC(C)CC3)c2)on1	KDM5B inhibitor inconclusive, IP6K1 inhibitor -26 | IP6K1 conf inactive
O=C(O)[C@@H]1CN(Cc2ccccc2)C[C@@H]1C(=O)N1CCOCC1	none
CCOC(=O)CN(Cc1cccs1)[C@@H]1C[C@@H]2CO[C@H](C(C)C)C[C@@H]2C1	none (no result: KDM5B inhibitor)
CCC(=O)c1ccc(NC(C)=O)cc1O	none (no result: IP6K1 inhibitor)
Cc1cc(C(=O)N2CCCCC2)cs1	none (no result: IP6K1 inhibitor)
O=C(Nc1nc(-c2ccc(Cl)s2)cs1)C1CC1	none (no result: IP6K1 inhibitor)
C=C(C)CNc1ccc(C(=O)NCCC2CCCCN2C)cn1 (stereo unspecified)	KDM5B inhibitor inconclusive
Cc1cnc(C(=O)N[C@@H]2CCC[C@@H]2C(=O)N2CCN(CC(C)C)CC2)cn1	none
FC(F)(F)c1cccc(C2=NOC3(CCCN(CC4CCCC4)C3)C2)c1 (stereo unspecified)	none
OCC1CN(c2ncccn2)CC12CCN(Cc1cccnc1)CC2 (stereo unspecified)	KDM5B inhibitor inconclusive
Cc1cc(C[C@@H]2COC[C@@H]2NC(=O)c2ccc(S(N)(=O)=O)cc2)on1	none
Cc1noc(-c2ccn3c(CNC(=O)c4ccc(N(C)C)cc4)nnc3c2)n1	KDM5B inhibitor inconclusive
CCCOc1c(Cl)cc(/C=C/C(=O)c2ccc(O)c(OC)c2)cc1OCC	none (no result: IP6K1 inhibitor)
CCOc1ccc(C2Cn3nnc(-c4nc(-c5ccccc5C)no4)c3CO2)cc1 (stereo unspecified)	KDM5B inhibitor inconclusive
O=C(CCCc1ccccc1)N1CCC(Cc2noc(-c3ccccc3)n2)C1 (stereo unspecified)	none (no result: KDM5B inhibitor)
CCOc1ccc(NC(=O)c2cc(-c3ccccc3C(F)(F)F)nc3c2cnn3C)cc1	none (no result: KDM5B inhibitor)
Cc1noc([C@@H]2CN(C(=O)c3c[nH]c4ccccc34)C[C@H]2CO)n1	none
CCCn1cc(C(=O)N[C@@H]2COCC[C@H]2Oc2ccc(C#N)cc2)c(C)n1	none
Cc1ccccc1C(=O)NCCSc1c[nH]c2ccccc12	none (no result: IP6K1 inhibitor)
Fc1ccc(-c2nnc(COc3cccc(Cl)c3)o2)cc1	none (no result: IP6K1 inhibitor)
Cc1ccc(NC(=O)c2cc(S(=O)(=O)NC3CCCCCC3)ccc2F)cc1F	IP6K1 inhibitor -26.5 | IP6K1 conf inactive
O=C1C[C@@H](c2ccc(O)cc2)Oc2cc(O)ccc21	IP6K1 inhibitor -35 (no result: KDM5B inhibitor) | IP6K1 conf inconclusive
CCN(CC)C(=S)Nc1ccc(C(=O)O)cc1	none (no result: IP6K1 inhibitor)
